# Most compounds without a hit are left out; they make up all but 27% or so of the library.
# sEH act: increases human soluble epoxide hydrolase activity | P34913 | purified human sEH enzymatic activity, activator screen | activation, % at 2 µM | hit rate 0.04% among 91,000 | AID 717; in the data active = activation above about 37%
# Target sequence (P34913 whole entry, looked up): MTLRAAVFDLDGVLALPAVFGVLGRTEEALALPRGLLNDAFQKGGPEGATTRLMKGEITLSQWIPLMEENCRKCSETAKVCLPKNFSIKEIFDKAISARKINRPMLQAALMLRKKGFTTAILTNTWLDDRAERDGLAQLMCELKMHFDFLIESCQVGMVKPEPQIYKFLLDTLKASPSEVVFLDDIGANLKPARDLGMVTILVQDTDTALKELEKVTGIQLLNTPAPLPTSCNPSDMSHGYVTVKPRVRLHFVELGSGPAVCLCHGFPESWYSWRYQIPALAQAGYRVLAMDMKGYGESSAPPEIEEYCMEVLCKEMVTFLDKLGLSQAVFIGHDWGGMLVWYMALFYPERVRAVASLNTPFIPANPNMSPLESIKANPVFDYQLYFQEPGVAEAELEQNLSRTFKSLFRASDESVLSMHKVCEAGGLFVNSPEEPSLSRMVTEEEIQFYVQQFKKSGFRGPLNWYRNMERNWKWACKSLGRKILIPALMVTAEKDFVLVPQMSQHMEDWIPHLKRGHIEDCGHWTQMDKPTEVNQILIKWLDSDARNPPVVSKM
# CYP2C19 act: cytochrome P450 2C19 (human) activation | activation factor at 5 µM | 96,000 tested, under 10 active | P33261 | recombinant CYP2C19, luciferin-H EGE luminescence; active compounds read high; 0 = fully inhibited enzyme, 1 = untreated enzyme;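 active = activation factor of at least 2 at 5 µM in the primary screen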;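 note: 0 = wells with 2.5 mM tranylcypromine and 1 = vehicle-only wells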
# sEH inh: soluble epoxide hydrolase (human) inhibition | recombinant human sEH enzymatic activity assay | inhibition, % at 2 µM | hit rate 0.34% among 91,000 | P34913; in the data active = inhibition above about 80%
# CYP2C9 act: activators of human CYP2C9 | recombinant CYP2C9, luciferin-H conversion, luminescence; active compounds read high; factor 1 = untreated enzyme, 0 = blocked | activation factor at 5 µM | hit rate 1.4% among 96,000 | AID 1024;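 active = activation factor of 2 or more for CYP2C9 at a 5 µM dose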;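 note: 0 = sulfaphenazole-blocked wells and 1 = vehicle-only wells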
# CYP2C9 inhib: blocks human cytochrome P450 2C9; CYP2C9 Supersomes, luciferin-H conversion, luminescence; P11712; AID 777; hit rate 20% among 96,000; inhibition, % at 5 µM;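 active = blocking of liver enzyme CYP2C9 beyond about 50% at 5 µM, limit read from the data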
# CYP2C19 inhib: inhibitors of human CYP2C19 | inhibition, % at 5 µM | CYP2C19 Supersomes, luciferin-H EGE luminescence, 30 min | hit rate 21% among 96,000 | P33261;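 active = CYP2C19 inhibition above a set limit at 5 µM in the primary screen, cut at about 50% in these data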;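 note: plate controls were negative control wells for no effect and 2.5 mM tranylcypromine positive control for full effect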
# * = called active by the depositor; nt = no result shown.
SMILES,sEH act,CYP2C19 act,sEH inh,CYP2C9 act,CYP2C9 inhib,CYP2C19 inhib
COc1ccc(S(=O)(=O)N2CCCC2C(=O)Nc2ccc(C(C)=O)cc2)cc1 (stereo unspecified),nt,0.4,nt,0.7,30,57*
NC1(N)OC(CN2C(=O)c3ccccc3C2=O)CS1 (stereo unspecified),nt,0.5,nt,0.9,12,52*
CCOC(=O)NC(Nc1sc2c(c1C(N)=O)CCCC2)(C(=O)OCC)C(F)(F)F (stereo unspecified),3,0.8,-3,0.7,28,19
COc1ccc(S(=O)(=O)Nc2cc(C(=O)NC(C)C)ccc2N2CCOCC2)cc1,-10,0.5,7,0.4,58*,54*
Cc1ccc(Cn2nnc3c(=O)n(Cc4cccc(C)c4)cnc32)cc1,-7,0.7,10,2.1*,-106,34
COc1ccc(C2/C(=C(\O)c3ccc(OC)c(Cl)c3)C(=O)C(=O)N2CCN(C)C)cc1 (stereo unspecified),8,1.2,-6,1.3,-26,-25
O=C(CN1CCN(S(=O)(=O)c2ccc(Br)cc2)CC1)Nc1ccc(F)cc1F,-2,0.5,4,1,-3,54*
CN(c1ccc(C(=O)Nc2ccccc2Sc2ccccc2)cc1)S(C)(=O)=O,3,0.7,-3,0.5,46,30
Fc1ccc(Cn2ccc(-c3cnc(-c4ccccc4)s3)n2)cc1,6,0.1,-8,0,97*,92*
O=C(Nc1cccnc1)c1cc2nc(C3CC3)cc(C(F)(F)F)n2n1,2,0.4,1,0.3,74*,64*
COC(=O)Cn1c(C)c(C(C)=O)c(C(C)=O)c1C,16,1.1,-14,1.2,-15,-11
CSc1ncccc1C(=O)OCC(=O)c1cc2ccccc2o1,1,1.1,1,1.4,-44,-13
CCn1c(O)c(/C=N/n2cnnc2)sc1=S,11,0.4,-13,0.5,54*,62*
CC(C)Cc1ccc(C#N)c(SCC(N)=O)n1,-1,0.4,0,0.7,26,61*
Cc1ccc(NCCC(=O)c2ccc(Br)cc2)cc1,7,0.2,-6,0.8,16,79*
CCC(C)NS(=O)(=O)c1ccc(OCC(=O)Nc2ccc3c(c2)OCCO3)cc1 (stereo unspecified),3,0.6,-4,0.4,60*,40
Cc1[nH]ccc(=O)c1OCc1c(Cl)cccc1Cl,-7,0.9,9,0.8,18,12
COc1ccc(-c2nc3ccccc3c(=O)o2)cc1OC,-2,1.1,4,0.9,14,-12
CC1CCCN(C(=O)CNC(=O)Cn2ccc3ccccc3c2=O)C1 (stereo unspecified),-8,1.1,10,1.4,-38,-6
COc1ccc(CCNC(=O)CSc2ncn[nH]2)cc1,-6,0.5,7,0.9,14,52*
CN(Cc1ccccc1)C(=O)CN(c1ccc(F)cc1)S(=O)(=O)c1ccc2c(c1)OCCO2,-4,nt,9,nt,nt,nt
CCOc1ccc(-c2nnc3ccc(SCc4ccc(C(=O)OC)o4)nn23)cc1,8,0.4,-7,0.1,85*,65*
O=C(COC(=O)C1(c2ccc(Cl)cc2)CCCC1)NC1CCS(=O)(=O)C1 (stereo unspecified),3,0.7,1,1,4,27
COc1ccc(OC)c(NC(=O)CSc2ncnc3c2cnn3-c2ccccc2Cl)c1,0,nt,2,nt,nt,nt
CCN1C(=O)NC2C1N(S(C)(=O)=O)CCN2S(C)(=O)=O (stereo unspecified),-3,1,4,1.1,-7,-4
O=C(/C=C/Nc1cccc([N+](=O)[O-])c1)c1cccs1,-5,0.7,5,0.3,71*,30
COC(=O)c1ccccc1NS(=O)(=O)c1ccc(O)c(C(=O)O)c1,nt,0.9,nt,0.1,91*,9
O=C(NCc1cccnc1)c1c[nH]c2cc3c(cc2c1=O)OCCO3,12,1.1,-14,1,2,-7
COc1ccc(C(O)P(=O)(O)CCc2ccccc2)cc1 (stereo unspecified),-6,1.2,6,1.2,-22,-19
